The values below come from PubChem BioAssay (NCATS).

Assay [1] is described as follows: Quantitative highthroughput screen to assess conditional lethalithy of NOMO1 cells grown in RPMI1640 with dialyzed fetal bovine serum (RPMI+ds) (AID 1963877). Further: nearly all actives have a fitted effect of over 30% in size.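 On viability: series mostly up to about 46 µM; 100% = DMSO control wells and 0% = empty wells.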 The method, boiled down: (§1)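 Each medium arm—HPLM with 10% dialyzed FBS, or RPMI1640 with 5 mM glucose and 10% untreated or dialyzed FBS—was screened against an 11-point, 3-fold compound titration for 48 h at 37 °C, with CellTiter-Glo luminescence as endpoint.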

A short description of assay [2]: Quantitative highthroughput screen to assess conditional lethalithy of NOMO1 cells grown in Human Plasma-Like Medium with dialyzed fetal bovine serum (HPLM+ds) (AID 1963878). Further: nearly all actives have a fitted effect of over 35% in size.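 On viability: 100% = DMSO wells and 0% = empty wells on each plate.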 The method, boiled down:
as §1

Assay [3] can be described thus: Quantitative highthroughput screen to assess conditional lethalithy of P12 Ichikawa cells grown in RPMI1640 with untreated serum (RPMI+s) (AID 1963881). Further: nearly all actives have a fitted effect of over 35% in size.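 On viability: series mostly up to about 46 µM; 100% = DMSO wells and 0% = empty wells without cells.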 Conditions: Potency: viability. The essentials:
as §1

The nature of assay [4]: Quantitative highthroughput screen to assess conditional lethalithy of SEM cells grown in Human Plasma-Like Medium with dialyzed fetal bovine serum (HPLM+ds) (AID 1963882). Further: nearly all actives have a fitted effect of over 35% in size. On viability: series mostly up to about 46 µM. The method, boiled down: as §1
Assay [5] in a line: Quantitative highthroughput screen to assess conditional lethalithy of SEM cells grown in RPMI1640 with unreated serum (RPMI+s) (AID 1963883). Further: nearly all actives have a fitted effect of over 35% in size.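 On viability: 100% = DMSO wells and 0% = empty wells without cells.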 The method, boiled down: as §1
Assay [6] is described as follows: Quantitative highthroughput screen to assess conditional lethalithy of SEM cells grown in RPMI1640 with dialyzed fetal bovine serum (RPMI+ds) (AID 1963884). Further: nearly all actives have a fitted effect of over 35% in size.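 On viability: series mostly up to about 46 µM; 100% = DMSO control wells and 0% = empty wells without cells.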 The essentials: as §1
The nature of assay [7]: Quantitative highthroughput screen to assess conditional lethalithy of P12 Ichikawa cells grown in Human Plasma-Like Medium with dialyzed fetal bovine serum (HPLM+ds) (AID 1963879). Further: nearly all actives have a fitted effect of over 35% in size. On viability: series mostly up to about 46 µM. Conditions: Potency: viability. The method, boiled down: as §1
Assay [8] in a line: Quantitative highthroughput screen to assess conditional lethalithy of P12 Ichikawa cells grown in RPMI1640 with dialyzed fetal bovine serum (RPMI+ds) (AID 1963880). Further: nearly all actives have a fitted effect of over 35% in size.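 On viability: 100% = DMSO wells and 0% = empty wells on each plate.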 To be noted: Potency: P12-Ichikawa viability. The essentials: as §1
Assay [9] is described as follows: Cellular viability qHTS for adrenocortical cancer (ACC) cell line NCI-H295R (AID 1963990). Further: nearly all actives have a fitted effect of over 60% in size. The method, boiled down: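 Viability of NCI-H295R after 48 h of treatment (final up to 46 uM) measured through cellular ATP luminescence.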
Assay [10] can be described thus: Cellular viability qHTS for adrenocortical cancer (ACC) cell line SW-13 (AID 1963989). Further: nearly all actives have a fitted effect of over 65% in size.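 On activity (max response): cells grown in serum-free medium with ITS supplement; on the % scale 0 is the no-effect control and ±100 the full control effect.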 To be noted: SW-13 ACC cells viability, CellTiter-Glo, 48 h; activity (max response): active compounds read low. The method, boiled down:
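Here, serum-free SW-13 cultures were dosed up to 46 uM. Following 48 h, ATP-dependent luminescence (CellTiter-Glo) reported viable cells, and logistic modeling produced IC50 values.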

Where “and” joins values, the source holds several entries; their conditions need not be identical. Equal entries are not always repeated. Inconclusive results are not listed. Unmarked numbers belong to inactive results. Calls of active or inactive are those of the source. The call rests on the fitted dose curve; in most records, active means well fitted curve in the direction sought with a large enough effect; inconclusive means small, poorly fitted or top-dose-only effect, or another doubt; inactive means no such curve, though single readings can be large; an effect the other way counts as inactive or inconclusive.
Potency means the concentration at half of the fitted maximal effect.

For the compound `COC(=O)C1=CO[C@@H](O)[C@@H]2C(CO)=CC[C@@H]12`, in assay [1], the Potency entry is “inactive”.

Consider `CC(C)N1[N]C(=C2C=c3cc(O)ccc3=N2)c2c(N)ncnc21`, for which the Potency is 7.43 µM (active) in assay [1]; 0.935 µM (active) in assay [2]; 4.18 µM (active) in assay [3]; 1.48 µM (active) in [4]; 2.96 µM (active) in assay [5]; 2.64 µM (active) in assay [6].

Consider `CCOC(=O)[C@H](CCc1ccccc1)N[C@@H](C)C(=O)N1[C@@H](C(=O)O)C[C@H]2CCC[C@@H]21`, for which the Potency in [1] and in [2] was 23.5 µM (active) in each case.

On to `CC(=O)OCC(=O)[C@@]1(O)CC[C@H]2[C@@H]3CCC4=CC(=O)CC[C@]4(C)[C@@H]3C(=O)C[C@@]21C`, for which the Potency result in [1], in [2], in assay [7], in assay [8], in assay [4] and in assay [5] was “inactive” throughout. In addition, the Potency entry in [6] is “inactive”.

`C[C@]12CC[C@@H]3c4ccc(O)cc4CC[C@H]3[C@H]1C[C@@H](O)[C@H]2O`: the Potency entry in [1], in [2], in assay [7], in [8], in assay [4] and in assay [5] was “inactive” in each case. In [6], the Potency result is “inactive”.

As for `CNC(=O)c1ccc(Nc2cc(Nc3ccccc3S(=O)(=O)C(C)C)c3cc[nH]c3n2)nc1`, the Potency in [7] is 2.35 µM (active); in assay [3], 1.87 µM (active); in [5], 1.48 µM (active).

Consider `CN(C)CCOc1cc(-c2cn[nH]c2)ccc1NC(=O)C1COc2ccccc2O1` (stereo not drawn), for which the Potency entry in assay [7] and in assay [8] was “inactive” each time. The Potency in assay [9] was 17.8 µM (active).

For `Cc1cc(N2CCOCC2)cc2[nH]c(-c3c(NC[C@@H](O)c4cccc(Cl)c4)cc[nH]c3=O)nc12`, the Potency entry in assay [7] and in assay [8] was “inactive” in each case. Moreover, the Potency is 1.48 µM (active) in [4], 1.66 µM (active) in assay [5], 1.87 µM (active) in [6] and 5.01 µM (active) in assay [9].

As for `C[C@]12C=CC(=O)C=C1CC[C@@H]1[C@@H]2[C@@H](O)C[C@@]2(C)[C@@H]1CC[C@]2(O)C(=O)CO`, the Potency in [7] is 16.6 µM (active); in assay [8], 7.43 µM (active); in assay [3] it was 6.62 µM (active); in assay [4], 6.62 µM (active).

For the compound `CC(C)n1c(C=C[C@H](O)C[C@H](O)CC(=O)O)c(-c2ccc(F)cc2)c2ccccc21`, the Potency in assay [7] was 5.9 µM (active); in [8], 4.69 µM (active); in [3] it was 4.69 µM (active).

As to `Cc1ccc(N(CC2=NCCN2)c2cccc(O)c2)cc1`, the Potency result in assay [7], in assay [3], in assay [5] and in assay [9] was “inactive” throughout. Besides, in [10], the Potency is 23.1 µM (active) and 25.1 µM (active).

`Cc1csc(-c2nnc(Nc3ccc(Oc4ncccc4-c4ccnc(N)n4)cc3)c3ccccc23)c1`: the Potency is 0.0105 µM (active) in assay [7] and 0.0166 µM (active) in [5]. Moreover, in assay [10], the activity (max response) is -17.7%. In assay [9], the Potency result was “inactive”.

For `Cc1nc(Nc2ncc(C(=O)Nc3c(C)cccc3Cl)s2)cc(N2CCN(CCO)CC2)n1`, the Potency in assay [7] is 1.87 µM (active); in assay [10] it was 1.84 µM (active) and 1.41 µM (active); in [9] it was 20.6 µM (active) and 25.1 µM (active).

As to `CC(C)OC(=O)[C@H](C)N[P@](=O)(OC[C@H]1O[C@@H](n2ccc(=O)[nH]c2=O)[C@](C)(F)[C@H]1O)Oc1ccccc1`, the Potency in assay [7] was 1.32 µM (active); in assay [8], 4.69 µM (active); in assay [3], 6.62 µM (active); in [4], 4.69 µM (active); in assay [5], 6.62 µM (active); in [6] it was 8.33 µM (active).

For `CNc1nc(-c2ccc3c(N)n[nH]c3c2)cc(N2C[C@@H](C(=O)NC3CCCCC3)CC[C@@H]2C)n1`, the Potency in [7] was 23.5 µM (active); in [3], 16.6 µM (active); in assay [4] it was 16.6 µM (active); in assay [5], 16.6 µM (active); in assay [6] it was 18.7 µM (active).

On to `COc1cc(OC)c(C=CS(=O)(=O)Cc2ccc(OC)c(NCC(=O)O)c2)c(OC)c1`, for which the Potency was 0.264 µM (active) in [7]; 0.166 µM (active) in [8]; 0.235 µM (active) in assay [3]; 0.209 µM (active) in assay [5]; 0.118 µM (active) in assay [6].

With `Cc1[nH]c(C=C2C(=O)Nc3ccc(S(=O)(=O)N(C)c4cccc(Cl)c4)cc32)c(C)c1C(=O)N1CCN(C)CC1`, the Potency in assay [7] was 18.7 µM (active); in assay [8], 14.8 µM (active); in [3], 18.7 µM (active); in [4] it was 13.2 µM (active); in assay [5], 11.8 µM (active); in assay [6] it was 6.62 µM (active).

With `CCOC(=O)N[C@@H]1CC[C@@H]2[C@@H](C1)C[C@H]1C(=O)O[C@H](C)[C@H]1[C@@H]2C=Cc1ccc(-c2cccc(F)c2)cn1`, the Potency entry in assay [7] was “inactive”.

Turning to `COc1ccc(-c2oc3cc(OC)ccc3c2C(=O)c2ccc(C#N)cc2)cc1`, the Potency in assay [7] was 1.87 µM (active); in [8], 2.96 µM (active); in assay [3] it was 1.32 µM (active). The Potency entry in assay [4], in assay [5] and in assay [6] was “inactive” throughout.

On to `CC(=O)ON=C1C(c2c(O)[nH]c3cc(Br)ccc23)=Nc2ccccc21`, for which the results for the Potency in assay [7] and in assay [4] were 20.9 µM (active) and 1.18 µM (active), respectively.

In the case of `CCCCCCCCOc1ccccc1C(=O)Nc1ccc(C(=O)OCC[N+](C)(CC)CC)cc1`, in [7], the Potency result was “inactive”.

On to `Cc1nnc(C(C)C)n1C1C[C@H]2CC[C@@H](C1)N2CC[C@H](NC(=O)C1CCC(F)(F)CC1)c1ccccc1` (stereo partly drawn), for which the Potency in [7] was 16.6 µM (active).

Consider `CCOc1ccccc1N=Nc1c(C)[nH]n(-c2nc(-c3ccccc3)cs2)c1=O`, for which the Potency is 16.6 µM (active) in assay [7], 5.26 µM (active) in assay [4], 6.62 µM (active) in assay [5] and 7.43 µM (active) in assay [6]. Besides, the Potency entry in [8] and in assay [3] was “inactive” throughout. In addition, the activity (max response) in assay [10] was -16.4%.

In the case of `CC1=C(C)C(=O)C(C(CCCCCC(=O)O)c2ccccc2)=C(C)C1=O` (stereo not drawn), the Potency result in assay [7] and in assay [9] was “inactive” each time. In [3], the Potency was 8.33 µM (active). Moreover, the activity (max response) in assay [10] was 0.763% and -13.4%.
